Assay results from PubChem BioAssay (NCATS).
Measured potencies and affinities stand elsewhere. A number with no mark means an inactive call. The source made the active and inactive calls. No rule for the calls is given here.

What was measured:
[1] = Ebola virus entry assay, green fluorescence channel
[2] = Ebola virus entry assay, green channel fluorescence
For efficacy in this document: 0% is about no effect.

Row | SMILES | efficacy [1] | outcome [2]
1 | Cc1ccc(Nc2nccc(N(C)c3ccc4c(C)n(C)nc4c3)n2)cc1S(N)(=O)=O | 37.4% | inactive
2 | CN=C(NC#N)Nc1ccc(C2=NNC(=O)CC2C)cc1 (configuration not stated) | -19.1% | inactive
3 | Nc1ccc(S(=O)(=O)Nc2ccccn2)cc1 | -13.9% | inactive
4 | COc1ccc(/C(C)=C/C(=O)O)c(OC)c1 | -13.7% | inactive
5 | CCOC(=O)c1ccc(OCCN2C[C@H](O)[C@@H](O)[C@H](O)[C@H]2CO)cc1 | -12.9% | inactive
6 | CC(=O)OCC(=O)[C@H]1CC[C@H]2[C@@H]3CCC4=CC(=O)CC[C@]4(C)[C@H]3CC[C@]12C | -27% | inactive
7 | NS(=O)(=O)c1ccc(C(=O)O)cc1 | 11% | inactive
8 | CN1CCN(N)CC1 | 16.4% | inactive
9 | COc1cc(C=O)ccc1O | -12.7% | inactive
10 | CC(C)COC(=O)c1ccc(N)cc1 | 8.42% | inactive
11 | Oc1cccc(O)c1 | -18.5% | inactive
12 | Cc1cc(O)cc(C)c1Cl | -20.2% | inactive
13 | CC1CN(c2cc3c(cc2F)c(=O)c(C(=O)O)cn3-c2ccc(F)cc2F)CCN1 (configuration not stated) | 9.66% | inactive
14 | CC(=O)C1CCOC1=O (configuration not stated) | 6.81% | inactive
15 | CCS(=O)(=O)c1ccc(OC)c(C(=O)OC)c1 | 18.9% | inactive
16 | COC(=O)c1cc(Cl)ccc1NS(=O)(=O)C(F)(F)F | -9.07% | inactive
17 | CC(=O)Oc1cccc2c1C(=O)c1c(OC(C)=O)cc(C(=O)O)cc1C2=O | -17.1% | inactive
18 | O=C(O)c1ccc(=O)[nH]c1 | -14.8% | inactive
19 | CCCC(O)C(CC)CO (configuration not stated) | 14.1% | inactive
20 | Cc1c(C(=O)NCCO)[n+](=O)c2ccccc2n1[O-] | -17% | inactive
21 | CN1N=C(C(N)=O)CCC1=O | -14% | inactive
22 | CCC(C)C(C)(COC(N)=O)COC(N)=O (configuration not stated) | 12.3% | inactive
23 | CCOc1ccc(NC(=O)CC(C)O)cc1 (configuration not stated) | 16.1% | inactive

Row | SMILES | efficacy [1] | outcome [2]
24 | CC(=O)N(c1onc(C)c1C)S(=O)(=O)c1ccc(N)cc1 | -8.94% | inactive
25 | CC1CCN(CCCC(=O)c2ccc(F)cc2)CC1 | -14.6% | inactive
26 | c1ccc2c(c1)CCCC2C1=NCCN1 (configuration not stated) | -12.9% | inactive
27 | Nc1ccc(S(=O)(=O)Nc2ccc(Cl)nn2)cc1 | -19.3% | inactive
28 | CCCCOC(=O)c1ccc(N)cc1 | 12.8% | inactive
29 | CN(CC1(C)CCCO1)S(=O)(=O)c1ccc(Cl)c(S(N)(=O)=O)c1 (configuration not stated) | -11% | inactive
30 | C[C@]12CC[C@H]3[C@@H](CCC4=CC(=O)CC[C@@H]43)[C@@H]1CC[C@@H]2OC(=O)CCC1CCCCC1 | -18.4% | inactive
31 | O=C(O)CSCC(=O)NC1CCSC1=O (configuration not stated) | -14.4% | inactive
32 | CCC(C)(CN(C)C)OC(=O)c1ccccc1 (configuration not stated) | 37.4% | inactive
33 | COc1ccc(O)cc1 | 18.3% | inactive
34 | CCc1oc2ccccc2c1C(=O)c1cc(I)c(O)c(I)c1 | -12% | inactive
35 | NC(=O)NC1N=C([O][Al])NC1=O (configuration not stated) | 12.9% | inactive
36 | CC1(COc2ccc(CC3SC(=O)NC3=O)cc2)CCCCC1 (configuration not stated) | -16.4% | inactive
37 | COC(=O)CCCCC(CCSS/C(CCO)=C(\C)N(C=O)Cc1cnc(C)nc1N)SC(C)=O (configuration not stated) | -13.6% | inactive
38 | Cn1cc(S(C)=O)c(=O)c2ccc(F)cc21 (configuration not stated) | -15.1% | inactive
39 | Cc1coc2ccccc2c1=O | -25.1% | inactive
40 | CC(=O)SCC(CC(=O)c1ccc(C)cc1)C(=O)O (configuration not stated) | 17.3% | inactive
41 | CC1(C)O[C@@H]2C[C@H]3[C@@H]4CCC5=CC(=O)C=C[C@]5(C)[C@@]4(F)[C@@H](O)C[C@]3(C)[C@]2(C(=O)CO)O1 | 24.4% | inactive
42 | CC(C)(N)Cc1ccccc1Cl | 18% | inactive
43 | Cc1ccccc1N1CCN(CCc2nnc3n2CCCC3)CC1 | -13.1% | inactive
44 | Nc1ccc(/C=C/c2ccc(N)cc2S(=O)(=O)O)c(S(=O)(=O)O)c1 | 21.3% | inactive
45 | CC(=O)Nc1ccc(/C=N/NC(N)=S)cc1 | 33.2% | inactive
46 | CC(C)(C)NCC(O)COc1cccc2c1C[C@H](O)[C@H](O)C2 (some centres not stated) | 21.3% | inactive

Row | SMILES | efficacy [1] | outcome [2]
47 | Cn1c([N+](=O)[O-])cnc1COC(N)=O | 19.4% | inactive
48 | COc1ccc(C(=O)c2ccccc2O)c(O)c1 | -11.1% | inactive
49 | CC(=O)[C@@]1(O)CC[C@H]2[C@@H]3C[C@H](C)C4=CC(=O)C=C[C@]4(C)[C@@]3(F)[C@@H](O)C[C@@]21C | -18.9% | inactive
50 | O=C(c1ccccc1)c1ccccc1 | 10.2% | inactive
51 | O=C(N/N=C/c1ccc([N+](=O)[O-])o1)c1ccc(O)cc1 | 14.6% | inactive
52 | Oc1ccccc1-c1nnco1 | 7.99% | inactive
53 | CC(=O)Nc1c(I)c(NC(C)=O)c(I)c(C(=O)O)c1I | -8.35% | inactive
54 | CCCCC(CC)CNC(=O)CC(C)OC(=O)CCC(=O)O (configuration not stated) | 12.2% | inactive
55 | Cn1c(=O)c2[nH]c(Br)nc2n(C)c1=O | -24.3% | inactive
56 | O=C(N/N=C/c1ccc([N+](=O)[O-])o1)c1cc([N+](=O)[O-])cc([N+](=O)[O-])c1O | -16.9% | inactive
57 | CCCNC(C)C(=O)Nc1c(C)csc1C(=O)OC (configuration not stated) | 13% | inactive
58 | CC(C)=CCC[C@@](C)(O)[C@H]1CC=C(C)CC1 | -15.6% | inactive
59 | NC(=O)c1cc[n+](CC2=C(C(=O)[O-])N3C(=O)[C@@H](NC(=O)Cc4cccs4)[C@H]3SC2)cc1 | -13.3% | inactive
60 | Cc1cc(=O)c2c(O)c3c(O)cc(=O)c4c3c3c(cc(O)c1c23)C(C)(C)C=4O | -11.2% | inactive
61 | CCNC(=O)/C=C/c1cccc(Br)c1 | -12% | inactive
62 | C[C@@H](CN1CC(=O)NC(=O)C1)N1CC(=O)NC(=O)C1 | 17.9% | inactive
63 | N#C[C@H]1C[C@H]2C[C@@H]2N1C(=O)[C@@H](N)C12CC3CC(CC(O)(C3)C1)C2 | -19.1% | inactive
64 | O=C(O)CCCCC(=O)O | -12.4% | inactive
65 | C/C(=N\O)[C@@H](C)NCC(C)(C)CN[C@H](C)/C(C)=N/O | -29.3% | inactive
66 | CC(=O)O[C@@H]1C(=O)O[C@@H]2[C@H]1OC(=O)[C@@H]2OC(C)=O | -16.6% | inactive
67 | C#C[C@]1(O)CC[C@H]2[C@@H]3CCC4=CC(=O)CC[C@@H]4[C@H]3CC[C@@]21CC | 10.4% | inactive
68 | NC(=O)NC1NC(=O)NC1=O (configuration not stated) | -19.2% | inactive
69 | COc1ccc(C(=O)CC(=O)c2ccc(C(C)(C)C)cc2)cc1 | -14.9% | inactive

Row | SMILES | efficacy [1] | outcome [2]
70 | CCCCCCCCCCCCCCCCN | -37.3% | inactive
71 | CO[C@@]1(NC(=O)CSCC#N)C(=O)N2C(C(=O)O)=C(CSc3nnnn3C)CS[C@@H]21 | -13.7% | inactive
72 | CC(C(=O)O)c1cccc(Oc2ccccc2)c1 (configuration not stated) | 18.1% | inactive
73 | NCC(=O)CCC(=O)O | -14.6% | inactive
74 | Nc1ncnc2c1ncn2Cc1c(F)cccc1Cl | -22.1% | inactive
75 | C[C@@H]1CN(c2c(F)c(F)c3c(=O)c(C(=O)O)cn(C4CC4)c3c2F)C[C@H](C)N1 | -15.7% | inactive
76 | CC(C)(Oc1ccc(Cl)cc1)C(=O)OCCCOC(=O)C(C)(C)Oc1ccc(Cl)cc1 | -14% | inactive
77 | CCCCCCCCCCCCCCCCCCO | -11.3% | inactive
78 | CC1(C)O[C@H]2CC(=O)OC[C@]23[C@H]2CC[C@@]4(C)[C@H](c5ccoc5)OC(=O)[C@H]5O[C@]54[C@]2(C)C(=O)C[C@@H]13 | -20.6% | inactive
79 | COc1c2occc2c(OC)c2c(=O)cc(C)oc12 | 13.6% | inactive
80 | CN1CCC(O)(c2ccc(F)cc2)C(C(=O)c2ccc(F)cc2)C1 (configuration not stated) | 22.6% | inactive
81 | C=CCc1ccc(O)c(OC)c1 | 23.7% | inactive
82 | CN(C)C(=O)Oc1ccc[n+](C)c1 | 18% | inactive
83 | CCn1ccc(NS(=O)(=O)c2ccc(N)cc2)nc1=O | -11.6% | inactive
84 | Cc1cc(C)c(NC(=O)CN(CC(=O)O)CC(=O)O)c(C)c1Br | 7.04% | inactive
85 | CC12CCC(CC1)C(C)(C)O2 | 14.6% | inactive
86 | COC(=O)/C=C(/C)N | 22.1% | inactive
87 | CC(C)[N+](C)(C)CC(O)COc1cccc2ccccc12 (configuration not stated) | -28.5% | inactive
88 | CCCCOC(=O)CC(CC(=O)OCCCC)(OC(C)=O)C(=O)OCCCC | 21.9% | inactive
89 | N#CSCC(=O)O | -33.9% | inactive
90 | COc1ccc2c(c1)CCCC2=O | 8.41% | inactive
91 | Cc1c(C(=O)O)c(O)cc2c1C(=O)c1c(O)c([C@@H]3O[C@H](CO)[C@@H](O)[C@H](O)[C@H]3O)c(O)c(O)c1C2=O | -19.5% | inactive
